D3 ag: D3 dopamine receptor (human) agonism; P35462; D3R DiscoveRx beta-arrestin cells, luminescence, 90 min; max activation, %; actives 0.58% (n = 410,000); AID 652048; in the data active means max activation above about 30%; further: 0% is about no effect
Target sequence (P35462 whole entry, looked up): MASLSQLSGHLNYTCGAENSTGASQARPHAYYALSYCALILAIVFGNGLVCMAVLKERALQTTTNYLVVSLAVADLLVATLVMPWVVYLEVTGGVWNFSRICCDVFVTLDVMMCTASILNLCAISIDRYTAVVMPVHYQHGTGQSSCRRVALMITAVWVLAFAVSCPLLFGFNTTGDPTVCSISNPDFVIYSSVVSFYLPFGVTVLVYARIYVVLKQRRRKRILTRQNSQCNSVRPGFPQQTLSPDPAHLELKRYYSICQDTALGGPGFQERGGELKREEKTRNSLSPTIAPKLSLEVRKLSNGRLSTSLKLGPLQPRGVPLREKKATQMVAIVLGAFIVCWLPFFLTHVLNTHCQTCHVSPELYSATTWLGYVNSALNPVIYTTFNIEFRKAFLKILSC
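Agonist mode: compounds and dopamine controls were applied to plated cells for 90 min at 37 degrees C after an overnight attachment at 1500 cells/well. Luminescent read-out followed 30 - 60 minutes at room temperature with DiscoveRx detection reagent.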
Nrf2 activator: activators of Nrf2 (ARE) signaling; AREc32 ARE-luciferase reporter (MCF7-derived line), luminescence, 24 h; AID 624171; Potency, µM (doses to about 46.1 µM), for the others: at the top dose activation, usual class: activators; actives 0.31% (n = 410,000); further: potency means the concentration at half of the fitted maximal effect; % of control where 0% means no effect; nearly all actives have a fitted effect of over 65% in size
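Quantitative high-throughput format: AREc32 reporter cells, 1000 per well, received compound by pin transfer and were incubated 24 hr at 37 deg C, 5% CO2, before Steady-Glo luminescence detection.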
DRD3 antagonist: blocks the human D3 dopamine receptor; P35462; D3R cells, DiscoveRx beta-arrestin luminescence, antagonist mode; stronger effect = lower value; max response, negative = inhibition, %; actives 2.5% (n = 360,000); AID 652054; in the data active means max response below about -50%; inconclusive means no clear call, values can overlap the other calls; further: on the % scale 0 is the no-effect control and ±100 the full control effect
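Cells plated overnight at 1500 cells/well, then exposed to library compounds with dopamine controls for 90 minutes at 37 degrees C. DiscoveRx reagent added for 30–60 minutes at room temperature; luminescence read, quantitative HTS format.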
Glioma ERSR ind: ER stress response induction in glioma. U87-MG GRP78 promoter luciferase reporter, 16 h. Potency, µM, inactives show at the top dose activation, usual class: activators. actives 0.02% (n = 420,000). AID 602332; further: potency means the concentration at half of the fitted maximal effect; series mostly up to about 76 µM; % of control where 0% means no effect; nearly all actives have a fitted effect of over 35% in size
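ERSR induction read as luciferase luminescence (Bright-Glo, 10 min at room temperature) in stably transfected human U87-MG glioma cells exposed to compounds for 16 h, using GRP78 as sensor.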
* hit, by the source's call; ? = inconclusive; . = no result given; [ ] = another dose, or the depositor's remark. The list is not random: actives were taken first. Their share in the collection is about 3%. Unless noted, the call rests on the fitted dose curve; in most records, active means well fitted curve in the direction sought with a large enough effect; inconclusive means small, poorly fitted or top-dose-only effect, or another doubt; inactive means no such curve, though single readings can be large; an effect the other way counts as inactive or inconclusive.

SMILES	D3 ag	Nrf2 activator	DRD3 antagonist	Glioma ERSR ind
O=C(OCC1CCNCC1)c1ccc(F)cc1	-4	0%	-55*	-1%
COc1cc(/C=C/c2ccnc3ccccc23)ccc1N(C)C	.	.	.	2%
COc1cc2c(cc1OC)C(c1ccc(O)cc1)NCC2 (centres undefined)	-1	4%	7	-5%
CCC1CN(C(=O)Nc2cc(Cl)ccc2C(=O)OC)c2ccccc2S1 (centres undefined)	-14	0%	.	0%
CC(C)(C)c1ccc(C(=O)C[n+]2cccc(Br)c2)cc1	.	.	.	-5%
COc1ccc(NC(=O)CCN2CCN(c3cccc(Cl)c3)CC2)cc1	7	-1%	.	.
COc1ccc(N(CC(O)CN2CCCCC2)S(=O)(=O)c2ccc(C)cc2)cc1 (centres undefined)	-1	0%	-80*	-4%
O=C(NCc1ccc(F)cc1)c1cc(C2CCCCN2S(=O)(=O)Cc2ccccc2)on1 (centres undefined)	-16	3%	-99*	2%
CCc1ccccc1NC(=O)CC(c1ccc(F)cc1)N1Cc2ccccc2C1=O (centres undefined)	-22	0%	.	-3%
Cc1cc(N(C)C)cc(C)c1/C=C/c1cc[n+](C)c2ccccc12	.	.	.	-5%
Cc1ccc(Cl)cc1Nc1nc(-c2sc(NC(=O)c3ccco3)nc2C)cs1	4	0%	60	4%
O=C(NCCN1CCC(n2c(=O)[nH]c3ccccc32)CC1)c1ccccc1Cl	-12	0%	-100*	.
CCOC(=O)N1CCN(Cc2ccc3c(c2)CN(C(=O)c2ccc(C#CC(C)(C)O)o2)CCO3)CC1	.	.	.	-3%
Cc1nc2ncnn2c(C)c1Cc1ccccc1Cl	5	-1%	-82*	-5%
CS(=O)(=O)c1nc(S(=O)(=O)c2ccc(Cl)cc2)c(N2CCC(O)CC2)s1	-2	?	8	-5%
COc1ccc(OC(C)C(=O)N(C)Cc2nc(-c3ccc(C)cc3)no2)cc1 (centres undefined)	13	-1%	15	-3%
CCOC(=O)c1c(NC(=O)/C=C/C(=O)O)sc(C)c1-c1ccc(C(C)(C)C)cc1	-3	?	-13	-14%
Fc1ccccc1OCCCCN1CCCCC1	-19	0%	-81*	-5%
Cc1cc(Br)ccc1OCCOCCN1CCCC1	-22	0%	-73*	0%
COC(C[C@H]1O[C@@H]1C(=O)COCc1ccccc1)OC	32*	6%	-5	-6%
Cc1cc[n+](CCC2CCCCC2)c2ccccc12	.	.	.	-4%
CSc1ccccc1C(=O)NCC1Cc2cc(F)cc(-c3cnccn3)c2O1 (centres undefined)	.	.	.	-7%
CC(=O)c1cccc(NC(=O)CSc2nc(=O)n(Cc3ccco3)c3c2CCC3)c1	15	3%	.	-2%
Cc1cnc(-n2ncc(C(=O)NCC3COCCO3)c2C2CC2)nc1-c1cccs1 (centres undefined)	.	.	.	1%
O=C(Nc1ccccc1C(F)(F)F)c1ccc(CN2CCC(Cc3ccccc3)CC2)cc1	-17	7%	-52*	-8%
SMILES	D3 ag	Nrf2 activator	DRD3 antagonist	Glioma ERSR ind
COCC(C)NC(=O)c1cc2c(=O)n3cccc(C)c3nc2s1 (centres undefined)	-7	6%	.	-3%
CCOC(=O)c1c(S(=O)(=O)NCC2CCN(CCc3cccs3)CC2)c(C)n(C)c1C	-23	2%	-83*	-6%
COc1ccc(N(CC(=O)N2CCN(Cc3ccc4c(c3)OCO4)CC2)S(=O)(=O)c2ccc(F)cc2)cc1	-18	2%	-51*	0%
Cc1c(C(=O)N2CCCCCC2)c(S(=O)(=O)Nc2ccc(OC(F)(F)F)cc2)c(C)n1C	8	5%	.	-4%
CC(=O)Nc1ccc(CN2CCC2(C)C(=O)NC2CCN(Cc3ccccc3)CC2)cc1 (centres undefined)	-2	0%	6	-2%
O=[N+]([O-])c1cccc(-c2nnc(-c3ccccc3F)o2)c1	4	13µM*	-1	-2%
COc1ccc(C#CC2=CC(=O)CC(C)(C)C2)cc1	-5	13µM*	-16	11%
COc1cc(C2CC(=O)Oc3ccc(O)cc32)cc(OC)c1OC (centres undefined)	.	.	.	50µM*
S=c1nc(-c2ccccc2)oc2c1CCCC2	1	11µM*	5	5%
CN1CCC(=C2c3ccccc3CCc3sccc32)CC1	-80	1%	-91*	-3%
COc1ccc(N(CC(=O)N2CCN(Cc3ccc4c(c3)OCO4)CC2)S(C)(=O)=O)cc1OC	1	0%	23	1%
COc1ccc(-c2csc(N(CCCN(C)C)C(=O)c3ccccc3C)n2)cc1	-25	-1%[9.22 µM]	-10	-6%
COc1ccc(OCCCN2CCc3ccccc3C2)cc1	-19	-1%	-109*	-3%
Cc1c(C(=O)N2CCCC2)sc2ncnc(NCCCN3CCOCC3)c12	.	.	.	-6%
COc1cc(/C=N/NC(=O)c2cc(-c3cccc(Br)c3)nc3ccccc23)cc(OC)c1O	32*	2%	7	-8%
Cc1c(Cn2cnc3c(cnn3C(C)(C)C)c2=O)cccc1C(F)(F)F	.	.	.	-4%
Cn1c(SCc2nnc(-c3ccccc3Br)o2)nc2sc3c(c2c1=O)CCC3	34*	3%	27	-2%
COCc1cc(=O)[nH]c(Nc2nc3ccc(C)cc3o2)n1	-4	13µM*	-23	?
COc1ccc(N2CCN(Cc3cccn3-c3nnc(N4CCN(C5CCCCC5)CC4)s3)CC2)cc1	-7	4%	.	-3%
CCOC(=O)C(=CNc1ccc(N2CCOCC2)cc1)C(=O)OCC	5	0%	78	6%
CC(NC(=O)CN(c1cccc(C(F)(F)F)c1)S(=O)(=O)c1ccc(Cl)c([N+](=O)[O-])c1)c1ccccc1 (centres undefined)	-17	?	-54*	-13%
Cc1cc(NC(=O)CCNS(=O)(=O)c2cccc3nsnc23)ccc1Br	2	3%	.	-1%
Clc1ccc(OCCN2CCCCC2)cc1Cl	-9	0%	-79*	1%
Nc1cccc2[nH]cnc12	.	.	.	-2%
COc1ccc(CC2(CO)CCN(Cc3cnn(-c4ccccc4OC)c3)CC2)cc1	-19	0%	-89*	-1%
SMILES	D3 ag	Nrf2 activator	DRD3 antagonist	Glioma ERSR ind
OC(c1ccc2c(c1)CN(Cc1c[nH]c3ccccc13)CCO2)c1ccccn1 (centres undefined)	.	.	.	-3%
O=[N+]([O-])c1ccc(/C=[N+](\[O-])[C@@H]2CCCC[C@@H]2/[N+]([O-])=C/c2ccc([N+](=O)[O-])o2)o1	-3	10µM*	?	18%
OC(COC1CCCCC1)CN1CCCCC1 (centres undefined)	-18	0%	-72*	-5%
CCCn1cc(S(=O)(=O)c2cc(C)ccc2C)c(=O)c2cc(F)c(N3CCOCC3)cc21	-12	0%	.	-2%
Cc1nc(CCN2C(=O)c3ccccc3C2=O)cs1	-6	5%	-8	1%
Nc1ccn([C@@H]2O[C@H](C(=O)N(CCC3=CCCCC3)CC3CC3)[C@@H](O)[C@H]2O)c(=O)n1	40*	-1%	-29	4%
Cc1cccc(N2C(=O)CSC23C(=O)N(CC(=O)Nc2cccc(Cl)c2)c2ccccc23)c1 (centres undefined)	32*	0%	.	-2%
COCCNCCCOc1ccc(Cl)cc1Br	-4	3%	-78*	-1%
CN1CCN(C(=O)C23CC4CC(C)(CC(C)(C4)C2)C3)CC1	-21	0%	-71*	-3%
